High-throughput results as filed in PubChem.
SW480 rerep = A quantitative high throughput screen for small molecules that induce DNA re-replication in SW480 colon adenocarcinoma cells. SW480 DNA re-replication, Hoechst DNA content imaging, 48 h. hit rate 1.8% among 340,000. Potency, µM (top dose mostly 46.1 µM), for inactives: at the highest dose re-replication activation, actives largely listed as activators; further: % of control where 0% means no effect; nearly all actives have a fitted effect of over 55% in size
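Treated cells incubate 48 hr (37 C, 5% CO2), are stained 40 min with Hoechst, and nuclear fluorescence is enumerated; a rise in nuclei with high DNA signal marks re-replication.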
KB-3-1 tox = qHTS assay for MDR1-selective chemotherapeutics: Primary screen using the parental adenocarcinoma cell KB-3-1; KB-3-1 viability, CellTiter-Glo ATP luminescence, 72 h; Potency, µM (highest dose often 46.1 µM), actives largely listed as cytotoxic; hit rate 1.4% among 400,000; AID 1347075, 2019; further: on the % scale 0 is the no-effect control and ±100 the full control effect; nearly all actives have a fitted effect of over 60% in size
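Cytotoxicity in the drug-sensitive parental line KB-3-1 was scored as loss of CellTiter-Glo luminescence following 72 h incubation with compound. Values come from curve fitting of normalized concentration-response data.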
RORg inh = qHTS for inhibitors of ROR gamma transcriptional activity; Nuclear receptor ROR-gamma (Mus musculus), P51450; Drosophila S2 Gal4-RORgamma UAS-luciferase reporter, 20 h; Potency, µM (highest dose often 53.6 µM), for the others: top-dose activity change, negative = inhibition, actives largely listed as inhibitors; hit rate 5.4% among 310,000; further: on the % scale 0 is the no-effect control and ±100 the full control effect; nearly all actives have a fitted effect of over 60% in size
Target sequence (P51450 whole entry, looked up, the tested form may be a part): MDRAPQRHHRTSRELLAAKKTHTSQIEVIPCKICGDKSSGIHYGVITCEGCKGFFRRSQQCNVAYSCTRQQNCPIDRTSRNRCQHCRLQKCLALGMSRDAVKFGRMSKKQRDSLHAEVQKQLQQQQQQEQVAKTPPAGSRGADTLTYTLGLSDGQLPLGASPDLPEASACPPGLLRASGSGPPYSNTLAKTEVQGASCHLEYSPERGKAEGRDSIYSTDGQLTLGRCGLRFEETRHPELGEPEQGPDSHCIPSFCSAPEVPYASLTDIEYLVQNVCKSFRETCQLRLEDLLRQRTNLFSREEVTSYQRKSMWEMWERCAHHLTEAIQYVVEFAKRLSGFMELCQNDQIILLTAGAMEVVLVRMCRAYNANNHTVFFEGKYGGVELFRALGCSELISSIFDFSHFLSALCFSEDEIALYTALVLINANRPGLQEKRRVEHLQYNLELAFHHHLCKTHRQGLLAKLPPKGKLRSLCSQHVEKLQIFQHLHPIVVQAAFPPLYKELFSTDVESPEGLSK
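Drosophila Schneider cells stably carrying a metallothionein-driven Gal4 DBD–ROR gamma fusion and a UAS-Photinus luciferase reporter were exposed to compound for 1 hr, then induced with copper sulfate (700 uM final) for 20 hr at ambient temperature before luminescence reading.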
MCF10A rerep = A quantitative high throughput screen for small molecules that induce DNA re-replication in MCF 10a normal breast cells; Potency, µM (doses to about 46.1 µM), inactives show top-dose activity, positive = re-replication, most hits filed as activators; MCF 10A DNA re-replication, Hoechst nuclear intensity, 48 h; hit rate 2.9% among 350,000; AID 624296, 2012; further: % of control where 0% means no effect; nearly all actives have a fitted effect of over 50% in size
Gal4-VP16 FLuc = VP16 counterscreen qHTS for inhibitors of ROR gamma transcriptional activity. Drosophila S2 Gal4-VP16 UAS-luciferase, luminescence, 20 h. Potency, µM (series often up to 53.6 µM), inactives show top-dose activity, negative = inhibition, actives largely listed as inhibitors. hit rate 3.5% among 310,000. AID 2546, 2010;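 further: Gal4-VP16 expression switched on by copper sulfate through the metallothionein promoter; on the % scale 0 is the no-effect control and ±100 the full control effect; nearly all actives have a fitted effect of over 50% in size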
KB-V1 MDR tox = qHTS assay for MDR1-selective chemotherapeutics: Primary screen using the drug-selected MDR subline cells KB-V1; Potency, µM (doses to about 46.1 µM), most hits filed as cytotoxic; hit rate 3.4% among 400,000; KB-V1 MDR cells viability, CellTiter-Glo, 72 h; AID 1347076, 2019; further: on the % scale 0 is the no-effect control and ±100 the full control effect; nearly all actives have a fitted effect of over 60% in size
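Following 72 h at 37 degrees C with compound, KB-V1 cell viability was read by CellTiter-Glo luminescence, medium being phenol-red-free DMEM plus 10% FBS; concentration-response parameters came from normalized, curve-fitted qHTS data.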
Starred values were filed as active, the others as inactive. This is a sample that favours compounds with a hit; in the whole collection about 10% have one here. The call rests on the fitted dose curve; in most records, active means well fitted curve in the direction sought with a large enough effect; inconclusive means small, poorly fitted or top-dose-only effect, or another doubt; inactive means no such curve, though single readings can be large; an effect the other way counts as inactive or inconclusive. Potency means the concentration at half of the fitted maximal effect.

Screening CCC1=C[C@@H]2CN(C1)Cc1c([nH]c3ccccc13)[C@@](C(=O)OC)(c1cc3c(cc1OC)N(C)[C@@H]1[C@@](O)(C(=O)OC)[C@H](OC(C)=O)[C@]4(CC)C=CCN5CC[C@]31[C@@H]54)C2 returned SW480 rerep 1.2µM*, RORg inh 9%, MCF10A rerep 67% and Gal4-VP16 FLuc -8%.
For CCOC(=O)c1nnn(-c2ccc([N+](=O)[O-])cc2[N+](=O)[O-])c1C the results were SW480 rerep 7.3µM*, KB-3-1 tox 23µM*, RORg inh 7.1µM*, MCF10A rerep inconclusive, Gal4-VP16 FLuc inconclusive and KB-V1 MDR tox inactive.
Cc1cccc(C(=O)NCC(=O)NNC(=O)c2ccccc2O)c1 was read as SW480 rerep -138%, KB-3-1 tox inactive, MCF10A rerep 5% and KB-V1 MDR tox inactive.
COc1ccccc1-n1c(=O)c(C#N)c(-c2ccc([N+](=O)[O-])cc2)c2cc(C(=O)c3cc(F)ccc3O)cnc21 was read as SW480 rerep 2%, KB-3-1 tox inactive, RORg inh 22%, MCF10A rerep -1%, Gal4-VP16 FLuc 1% and KB-V1 MDR tox inactive.
`N#CC1=C(S)N(c2ccccc2)C2(CCCCC2)NC1=O` gave SW480 rerep inconclusive, KB-3-1 tox inactive, RORg inh 13µM*, MCF10A rerep inconclusive, Gal4-VP16 FLuc inconclusive and KB-V1 MDR tox inactive.
Screening Cc1cc(Nc2ccccc2)c2c([N+](=O)[O-])ccc(C)c2n1 returned SW480 rerep -27%, KB-3-1 tox inactive, RORg inh inconclusive, MCF10A rerep 0%, Gal4-VP16 FLuc 35µM* and KB-V1 MDR tox inactive.
`S=C(NC12CC3CC(CC(C3)C1)C2)N1CCCC1` gave SW480 rerep inconclusive, KB-3-1 tox inactive, RORg inh 14µM*, MCF10A rerep inconclusive, Gal4-VP16 FLuc inconclusive and KB-V1 MDR tox inconclusive.
Screening CCn1ccc2c(OCC(=O)Nc3ccc(C)c(Cl)c3)cccc2c1=O returned KB-3-1 tox inactive and KB-V1 MDR tox inactive.
Screening O=S(=O)(O)c1cc(O)c2c(O)c(N=Nc3cc(Cl)ccc3O)c(S(=O)(=O)O)cc2c1 returned SW480 rerep 22%, KB-3-1 tox 15µM*, RORg inh inconclusive, MCF10A rerep -3%, Gal4-VP16 FLuc inconclusive and KB-V1 MDR tox inconclusive.
`CCc1ccc(NC(=O)c2nc(SCc3ccccc3F)ncc2Cl)cc1` gave KB-3-1 tox inactive and KB-V1 MDR tox inactive.
CC(=O)NCCNC(=O)CCCn1c(=O)[nH]c2ccsc2c1=O was read as KB-3-1 tox inactive and KB-V1 MDR tox inactive.
Screening O=C(/C=C/c1ccc([N+](=O)[O-])o1)Nc1cccc([S+](=O)([O-])Nc2ccccc2F)c1 returned KB-3-1 tox inactive and KB-V1 MDR tox inactive.
`Cc1cc(C)n2nc(SCC(=O)Nc3cccc(C(F)(F)F)c3)nc2n1` gave KB-3-1 tox inconclusive and KB-V1 MDR tox 21µM*.
`CSc1ncccc1C(=O)Nc1nc2ccc(Oc3ccccc3)cc2s1` gave SW480 rerep -75%, KB-3-1 tox inactive, RORg inh 10µM*, MCF10A rerep inconclusive, Gal4-VP16 FLuc inconclusive and KB-V1 MDR tox inactive.
Screening COc1ccc(S(=O)(=O)NCCc2sc(-c3ccccc3)nc2C)cc1OC returned KB-3-1 tox inactive and KB-V1 MDR tox inconclusive.
